S2 tox: reduces viability in counter-screen for ATXN expression inhibitors; 400,000 tested, 0.49% active; S2 cells (HEK-293 line with an ATXN2-luciferase reporter) viability, CellTiter-Fluor protease fluorescence, 24 h; Potency, µM (titrated, usually from 56.7 µM), hits mostly cytotoxic; note: potency is the fitted concentration of half-maximal effect; nearly all actives have a fitted effect of over 40% in size
PINK1 expr mod: PINK1 expression modulation; PINK1 immunofluorescence, high-content cytometry, 24 h; Potency, µM (doses to about 76.6 µM), inactives show at the top dose activation (PINK1 increase), usual class: activators; 410,000 tested, 0.2% active; active = well fitted activation curve with a large enough effect; inconclusive = small, poorly fitted or top-dose-only effect; cell line not stated here; note: potency is the fitted concentration of half-maximal effect; % of control where 0% means no effect; nearly all actives have a fitted effect of over 65% in size
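Decision-based qHTS: stable cells, 24 h exposure to five compound concentrations, CCCP as control. Fixed cells stained for PINK1 plus nuclear, mitochondrial and cell markers, cytometer read.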
ATXN2 expr inh: ATXN2 expression inhibition; HEK-293 ATXN2-luciferase reporter, luminescence, 24 h; Potency, µM (highest dose often 57 µM), inactives show at the top dose activity change, negative = inhibition, most hits filed as inhibitors; 360,000 tested, 0.72% active; note: potency is the fitted concentration of half-maximal effect; % is set by controls: 0 for no effect and ±100 for the full control effect; nearly all actives have a fitted effect of over 55% in size
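ATXN2-luciferase reporter cells (luciferase flanked by upstream and downstream ATXN2 gene portions) were treated 24 h at 37 °C with compounds at up to 57 uM. SteadyGlo luminescence gave expression; GF-AFC fluorescence gave viability.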
IL1B secr inh: blocks inflammasome-driven IL-1 beta release. AID 743279. activity change, % at 57.5 µM. 360,000 tested, 4.7% active. THP-1 LPS/ATP IL-1B secretion, AlphaLISA, 16 h; active compounds read low; in the data active = activity change below about -50%; inconclusive = mostly about -30% to -49%; note: % is set by controls: 0 for no effect and ±100 for the full control effect
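THP-1 cells pretreated 1 hr with compounds (up to 57.5 uM final), then stimulated with LPS (250 ng/mL final) plus ATP (1.25 mM final); secreted IL-1B measured by AlphaLISA after 16 hr, decreased signal indicating inhibition.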
SW480 rereplic: DNA re-replication induction in SW480 cells | SW480 DNA re-replication, Hoechst DNA content imaging, 48 h | Potency, µM (top dose mostly 46.1 µM), for the others: at the top dose re-replication activation, hits mostly activators | 340,000 tested, 1.8% active | AID 624297; note: potency is the fitted concentration of half-maximal effect; % of control where 0% means no effect; nearly all actives have a fitted effect of over 55% in size
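Hoechst fluorescence of nuclei (405 nm excitation, 500-530 nm emission) measured by plate-scanning imager after 48 hr compound exposure at 37 C; re-replication scored as increased number of nuclei with elevated intensity.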
MCF10A rereplic: DNA re-replication induction in MCF 10a cells; MCF 10A DNA re-replication, Hoechst nuclear intensity, 48 h; Potency, µM (doses to about 46.1 µM), without a hit: top-dose activity, positive = re-replication, hits mostly activators; 350,000 tested, 2.9% active; AID 624296; note: potency is the fitted concentration of half-maximal effect; % of control where 0% means no effect; nearly all actives have a fitted effect of over 50% in size
* marks the source's active call; other numbers are inactive results; i = inactive; ? = inconclusive; . = no result given; [ ] = another dose, or the depositor's remark. Compounds with a hit are over-represented: about 7.1% of the library has one in this group of screens. Unless noted, calls come from the whole dose curve; as a rule, active = well fitted curve in the direction sought with a large enough effect; inconclusive = small, poorly fitted or top-dose-only effect, or another doubt; inactive = no such curve, though single readings can be large; an effect the other way counts as inactive or inconclusive.

SMILES | S2 tox | PINK1 expr mod | ATXN2 expr inh | IL1B secr inh | SW480 rereplic | MCF10A rereplic
Cc1cc(NC(=O)c2ccccc2F)on1 | i | 4% | 23% | -3 | 21µM* | 3%
O=c1cc(-c2ccc(Cl)cc2)[nH]c2ccccc12 | i | 1% | 13% | 13 | ? | 15µM*
O=C(c1ccco1)N1CCNCC1 | i | . | -1% | . | . | .
CCc1ccc2[nH]c(=O)c(CN(CCCN3CCOCC3)C(=O)Nc3cccc(Cl)c3)cc2c1 | ? | -2% | -27% | -62* | 4%[9.22 µM] | ?
CCn1nnnc1NCc1ccc(N2CCCC2)cc1 | i | 1% | 5% | 1 | -1% | 1%
Cc1cccc(Cn2cc(C(=O)Nc3ccc(S(N)(=O)=O)cc3)ccc2=O)c1 | i | -4% | 10% | . | . | .
O=C1C=C(Nc2ccc(Cl)cc2)CC(c2ccc(Cl)cc2)C1 (centres undefined) | i | . | ? | -85* | 3% | -13%
COCCN=C1Sc2nc3ccc(C)cc3cc2CN1Cc1cccs1 | . | 4% | 7% | -87* | 3% | -3%
COC(=O)C1=C(C)N(Cc2ccccc2)C(=NCCc2c[nH]c3ccccc23)N[C@H]1c1cccc(C(F)(F)F)c1 | . | -2% | ? | -50* | ? | 9%
COc1cc(/C=C2\SC(=Nc3ccccc3)N(CCc3c[nH]c4ccccc34)C2=O)ccc1OC(C)C(=O)O (centres undefined) | i | -4% | -11% | ? | -5% | ?
CNc1ccc(C=C2C=Cc3ccccc32)cc1 | ? | 11% | 80% | -73* | 3% | 1%
CCOc1cccc2cc(C(=O)NCc3cccnc3)c(=O)oc12 | i | 11µM* | 17% | 0 | -5% | ?
Cc1ccc2nc(SCC(=O)Nc3ccc(C)c([N+](=O)[O-])c3)[nH]c2c1 | i | 3% | -18% | -8 | 2% | 7%
CCc1nc2ccc(C(=O)NC3CCN(Cc4ccccc4)CC3)cn2c1N(C)Cc1cc2ccccc2s1 | ? | -1% | ? | -66* | . | .
CC(=O)c1ccc(N2CCN(c3ncnc4c3nc3n4CCCC3)CC2)cc1 | . | 20% | . | . | . | .
CCn1c(=O)c2cc(C(=O)NCC(OC)OC)sc2c2ccccc21 | i | 1% | -7% | -56* | -3% | 10%
CN(C)CCCOC1(Cc2ccccc2)CCCCCC1 | i | . | -8% | . | . | .
O=C1CCCCC1Nc1ccc2ccccc2c1 (centres undefined) | i | 0% | 79% | -64* | ? | ?
COc1ccc(C(=O)/C=C2\Sc3ccccc3N2C)cc1 | . | 2% | 33%[11.3 µM] | -2 | ? | ?
COc1ccc(Nc2nc(N)nc(CCl)n2)cc1 | ? | -2% | . | -60* | 3.3µM* | ?
O=C1c2ccccc2-c2onc3ccc(NCCCn4ccnc4)c1c23 | ? | 0%[38.3 µM] | ? | -97* | 0% | -4%
CCOc1ccc(C2C(=O)N(C3CCCCCC3)CC(=O)N2CCc2ccc(Cl)cc2)cc1OC (centres undefined) | . | 1% | . | . | . | .
CCOC(=O)c1c2c(n(C)c1C)C(=O)C(=O)c1ccc(Br)cc1-2 | ? | 0% | ? | 37 | 2.6µM* | 2.1µM*
CCCNC(=O)[C@H]1O[C@H]1C(=O)N[C@H](C(=O)N1CCC[C@@H]1C(=O)OC)C(C)CC (some centres undefined) | . | . | 22µM* | . | . | .
CCOc1ccc(NC(=O)CN(C)C(=O)c2cccc3ccccc23)cc1OCC | i | 2% | 6% | -2 | -4% | 2%
SMILES | S2 tox | PINK1 expr mod | ATXN2 expr inh | IL1B secr inh | SW480 rereplic | MCF10A rereplic
CCOC(=O)C1(Cc2cccc(OC)c2)CCN(CCO)CC1 | ? | -1% | -31% | 0 | -1% | 6%
CCOc1cc(C(=O)OCc2cc(=O)n3c(C)csc3n2)cc(OCC)c1OCC | i | -1% | 6% | . | . | .
CCOc1ccc(S(=O)(=O)NCc2ccccn2)cc1NC(=O)c1ccccc1F | i | 5% | -8% | 60 | 0.82µM* | ?
COc1cc(CNC(C)C23CC4CC(CC(C4)C2)C3)ccc1OCC(=O)NC(C)(C)C (centres undefined) | ? | 7% | -38% | -88* | ? | 18%
O=C(Cc1cccs1)NCCS(=O)(=O)N1CCN(c2ccccc2F)CC1 | i | 9% | -6% | 7 | 23µM* | 16µM*
CCCn1c(SCC(N)=O)nc2c(c1=O)C1(CCCC1)Cc1ccccc1-2 | ? | 1% | -1% | -58* | -9% | ?
O=c1c2cn[nH]c2nc(SCc2c(F)cccc2F)n1-c1ccc(Cl)cc1 | i | -1% | -13% | -74* | 15% | ?
O=C(Nc1ccccc1N1CCCCC1)c1cc(S(=O)(=O)N2CCOCC2)ccc1F | i | ? | -13% | -23 | 16% | 12µM*
CS(=O)(=O)c1ccc(Cl)c(NC(=O)CCl)c1 | ? | -4% | ? | -100* | ? | ?
Cn1c(NCCCO)nc2c(c1=O)C1(CCCCC1)Cc1ccccc1-2 | i | 4% | -5% | -14 | 0% | 18µM*
CCOC(=O)c1c(NC(=O)CSc2n[nH]c(N)n2)sc(CC)c1C | i | 0%[38.3 µM] | -17% | -92* | -4% | -1%
CCCCCCc1cc2cc(S(=O)(=O)c3ccc(C)cc3)c(=O)oc2cc1O | . | ? | ? | 50 | 18µM* | ?
COc1ccc(CCNC(=O)C(C)n2nc(C)c3sc4ccccc4c3c2=O)c(OC)c1 (centres undefined) | . | 0% | . | . | . | .
COc1ccc(N[C@@H]2CCN3C(=O)c4ccccc4[C@@H]3C[C@H]2O)cc1 | i | -1% | 3% | 45 | -4% | -3%
O=C(Nc1sc2c(c1C(=O)O)CCCC2)c1ccc(F)cc1 | i | 0% | -6% | 11 | 7% | -12%
O=C(NNC(=S)NC(=O)C12CC3CC(CC(C3)C1)C2)c1ccncc1 | i | 6%[38.3 µM] | -18% | 46 | ? | 17%

High-throughput results (PubChem BioAssay)
